# Source: PubChem BioAssay (NCATS)
# Results filed as inconclusive are left out. A number with no mark means an inactive call. Activity calls are given as the source filed them. The call rests on the fitted dose curve; in most records, active means well fitted inhibition curve with a large enough effect; inconclusive means small, poorly fitted or top-dose-only effect; inactive means flat fitted curve, though single readings scatter.
# How the values were obtained:
# [1] = tested on: CRL-7250; assay: Cytotoxic Profiling of Annotated Libraries Using Quantitative High-Throughput Screening (AID 1296008); conditions: Five cell lines viability, CellTiter-Glo ATP luminescence, 48-72 h; max response: active compounds read low; further: nearly all actives have a fitted effect of over 60% in size
# Summary of the method: (§1)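 Cytotoxicity was measured as CellTiter-Glo ATP luminescence, read after 10 min at room temperature. Compound treatment of the cells lasted 48 or 72 hr at 37 degrees Celsius in a qHTS format.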
# [2] = tested on: HEK293; assay: as above; conditions: Five cell lines viability, CellTiter-Glo ATP luminescence, 48-72 h; max response: active compounds read low
# Summary of the method: as §1
# On the % scale 0 is the no-effect control and ±100 the full control effect; potency means the concentration at half of the fitted maximal effect.
smiles,measurement,setting,value
CC(C)(C)Nc1nc2cc(Cl)c(Cl)cc2nc1S(C)(=O)=O,Potency,[1],16400 nM (active)
same,Potency,[2],4110 nM (active)
C=C(C(=O)O)C1CC(O)C2(C)CCCC(=C)C2C1 (stereo not given),max response,[1],-4.23%
same,max response,[2],0.173%
C[C@H](Oc1ccc(S(C)(=O)=O)cc1C(=O)N1CCN(c2ncc(C(F)(F)F)cc2F)CC1)C(F)(F)F,outcome,[1],inactive
same,max response,[2],-24.7%
CC(NC(=O)C(O)C(C)C)C(=O)NC1C(=O)N(C)CCc2ccccc21 (stereo not given),max response,[1],-0.526%
same,outcome,[2],inactive
CC(=O)O[C@@H]1c2c3c(cc(O)c2C(=O)O[C@@H]1C)O[C@@]1(C)[C@@H](O)C[C@H]2C(C)(C)C(=O)C=C[C@]2(C)[C@@H]1C3,max response,[1],-27.6%
same,max response,[2],-27.5%
CC(C)=CCC[C@](C)(O[C@@H]1O[C@H](CO)[C@@H](O)[C@H](O)[C@H]1O)[C@H]1CC[C@]2(C)[C@@H]1[C@H](O)CC1[C@@]3(C)CC[C@H](O)C(C)(C)C3[C@@H](O[C@@H]3O[C@H](CO)[C@@H](O)[C@H](O)[C@H]3O)C[C@]12C (stereo not given in full),max response,[1],-0.753%
same,max response,[2],-3.92%
Cn1c(=O)n(-c2ccc(C(C)(C)C#N)cc2)c2c3cc(C#Cc4cccnc4)ccc3ncc21,Potency,[1],22.4 nM (active)
same,Potency,[2],89.3 nM (active)
COC(=O)CCc1cc2ccoc2c(OC)c1O[C@@H]1O[C@H](CO)[C@@H](O)[C@H](O)[C@H]1O,max response,[1],-7.38%
same,max response,[2],-10.4%
Cc1cc(NC(=O)Nc2ccc(F)c(F)c2)n(-c2ccccc2)n1,max response,[1],4.98%
same,max response,[2],-2.17%
CC1(C)CC[C@]23CO[C@@]4(CCC5[C@@]6(C)CC[C@H](O[C@@H]7OC[C@H](O[C@@H]8O[C@H](CO)[C@@H](O)[C@H](O)[C@H]8O)[C@H](O)[C@H]7O[C@@H]7O[C@H](CO)[C@@H](O[C@@H]8O[C@H](CO)[C@@H](O)[C@H](O)[C@H]8O)[C@H](O)[C@H]7O)[C@@](C)(CO)C6CC[C@@]5(C)[C@]4(C)C[C@H]2OC2OCC(O)C(O)C2O)C3C1 (stereo not given in full),Potency,[1],1550 nM (active)
same,Potency,[2],2450 nM (active)
CC1(C)[C@@H](O)CC[C@]2(C)[C@H]3CC=C4[C@@H]5C[C@](C)(C(=O)O)CC[C@]5(C)CC[C@@]4(C)[C@]3(C)CC[C@@H]12,max response,[1],-5.83%
same,max response,[2],2.45%
Nc1nc(-n2cc(C(=O)O)c(=O)c3cc(F)c(N4CC(O)C4)c(Cl)c32)c(F)cc1F,max response,[1],-9.26%
same,outcome,[2],inactive
COc1c2c(cc3c1-c1c(cc4c(c1OC)OCO4)CC(C)C(C)C3)OCO2 (stereo not given),max response,[1],1.23%
same,max response,[2],-21.6%
CC1(O)CC(O)C2(O)C=COC(O[C@@H]3O[C@H](CO)[C@@H](O)[C@H](O)[C@H]3O)C12 (stereo not given in full),max response,[1],-2.75%
same,max response,[2],4.59%
CC1C(=O)CC2C3CCC(C(=O)O)C12CC3(C)CO (stereo not given),max response,[1],-22.2%
same,max response,[2],0.671%
Cc1ccc(NC(=O)C(=O)NC2CC(C)(C)NC(C)(C)C2)cc1,outcome,[1],inactive
same,max response,[2],1.35%
Cc1ccc(S(=O)(=O)Cc2nc(-c3ccc(C(=O)NCc4cccnc4)cc3)oc2C)cc1,Potency,[1],65.1 nM (active)
same,Potency,[2],6.5 nM (active)
C/C(=C/CO)CC[C@@H]1[C@@](C)(O)CCC2C(C)(C)CCC[C@]21C (stereo not given in full),max response,[1],1.57%
same,max response,[2],4.02%
COc1ccc(CCO[C@@H]2CCCC[C@H]2N2CC[C@@H](O)C2)cc1OC,max response,[1],-6.87%
same,max response,[2],2.72%
COc1cc(/C=C/CO)cc(OC)c1O[C@@H]1O[C@H](CO[C@@H]2O[C@H](CO)[C@@H](O)[C@H](O)[C@H]2O)[C@@H](O)[C@H](O)[C@H]1O,max response,[1],3.07%
same,max response,[2],1.54%
C=C1CC23CC1CCC2C12OC(=O)C(C)(CCC1O)C2C3C(=O)O (stereo not given),outcome,[1],inactive
same,max response,[2],2.62%
CC(=O)/C=C/[C@H]1[C@](C)(O)[C@@H](O)[C@H](OC(C)=O)C2C(C)(C)CCC[C@@]21C (stereo not given in full),max response,[1],4.5%
same,max response,[2],-3.84%
CCc1c(C)nc2c(-c3cnn(-c4cc(CO)ccn4)c3)c[nH]n2c1=O,max response,[1],-0.312%
same,outcome,[2],inactive
CN(C)C/C=C/C(=O)Nc1cccc(C(=O)Nc2cccc(Nc3ncc(Cl)c(-c4c[nH]c5ccccc45)n3)c2)c1,Potency,[1],259 nM (active)
same,Potency,[2],580 nM (active)
Fc1ccc2nc(CCC#Cc3ccccn3)cn2c1,max response,[1],-4.35%
same,max response,[2],-6.15%
